Hits are enriched below; roughly 1.2% of the tested compounds scored in any of these assays.
Avidin fluor: compound fluoresces at 488/530 nm on avidin beads | compound fluorescence 488/530 nm, flow cytometry; hits give high values | fluorescence (KMESF) at 10 µM | 0.38% of 220,000 active | AID 1775; in the data active means fluorescence above about 47
RGS4-Gao reg: modulates binding of RGS4 to human Galphao; Multiplexed bead flow cytometry; actives lie on both sides; binding response (% of control), % at 10 µM; 0.33% of 220,000 active; in the data active means binding response below about 49% or above about 150%; inactive means in between;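 further: fluorescent Galphao activated with aluminum fluoride binding bead-coupled RGS4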
RGS8-Gao: modulates binding of RGS8 to human Galphao; P09471; multiplexed bead flow cytometry; actives lie on both sides; response (percent of control binding), % at 10 µM; 0.34% of 220,000 active; AID 1423; in the data active means response below about 60% or above about 140%; inactive means in between;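 further: Galphao activated as the GDP aluminium fluoride complex binding bead-coupled RGS8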
GSH bead fluor: compound fluoresces at 488/530 nm on GSH beads; AID 1776; fluorescence (KMESF) at 10 µM; 0.25% of 190,000 active; GSH beads flow cytometry, compound fluorescence 488/530 nm; hits give high values; in the data active means fluorescence above about 89;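 further: glutathione beads carrying GST-tagged Bcl family fusion proteins plus one bare bead set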
RGS16-Gao: RGS16-Galphao interaction regulator (human) | bead-based flow cytometry RGS16-Galphao binding, fluorescence; actives lie on both sides | O15492+P09471 | 0.38% of 220,000 active | binding response (% of control), % at 10 µM;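 further: Galphao activated by GDP with aluminum fluoride before binding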
RGS7-Gao: human RGS7-Galphao interaction regulation. 0.35% of 220,000 active. Multiplexed bead flow cytometry, RGS7-Galphao binding; actives lie on both sides. AID 1439. P09471. binding response (% of control), % at 10 µM; in the data active means binding response below about 49% or above about 150%; inconclusive means no clear call, values can overlap the other calls; inactive means in between;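 further: fluorescent Galphao held in activated GDP-AlF4 state binding bead-coupled RGS7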
RGS-Gao: regulators of human RGS4-Galphao interaction. shares compounds with RGS16-Gao. AID 1504. RGS4–Galpha-o binding response, % at 10 µM. multiplexed bead flow cytometry, RGS–Galpha-o binding. 99% of 1,600 active;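 further: fluorescently labeled Galpha-o bound to GDP with aluminium fluoride binding biotinylated RGS beads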
Target sequence (P09471 whole entry, looked up): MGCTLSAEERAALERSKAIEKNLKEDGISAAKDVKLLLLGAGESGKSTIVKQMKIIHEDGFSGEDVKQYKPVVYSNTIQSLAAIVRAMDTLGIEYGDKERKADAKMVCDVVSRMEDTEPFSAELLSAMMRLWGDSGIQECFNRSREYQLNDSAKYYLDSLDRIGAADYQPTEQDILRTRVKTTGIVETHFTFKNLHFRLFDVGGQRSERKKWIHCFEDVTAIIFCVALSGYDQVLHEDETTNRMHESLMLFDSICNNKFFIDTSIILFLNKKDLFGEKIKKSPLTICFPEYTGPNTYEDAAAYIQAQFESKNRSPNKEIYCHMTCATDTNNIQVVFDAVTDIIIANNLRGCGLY
Target sequence (P49798 whole entry, looked up): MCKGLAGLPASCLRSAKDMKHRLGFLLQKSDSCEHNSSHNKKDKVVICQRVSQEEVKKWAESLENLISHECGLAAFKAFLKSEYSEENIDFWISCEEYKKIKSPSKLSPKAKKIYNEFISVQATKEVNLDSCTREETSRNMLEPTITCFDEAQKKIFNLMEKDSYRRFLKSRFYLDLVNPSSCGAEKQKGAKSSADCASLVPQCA
Avidin counter: interferes with biotinylated probe binding to avidin beads. 1,700 tested, under 10 active. inhibition, % at 10 µM. streptavidin beads, fluorescein-biotin binding, flow cytometry. shares compounds with RGS16-Gao;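 active means inhibition above 50%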;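 further: median green fluorescence of gated singlet beads compared with DMSO control wells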
RGS8-Gao confirm: confirmation of regulators of human RGS8-Galphao interaction. bead-based flow cytometry RGS8-Galphao binding, fluorescence; actives lie on both sides. binding response (% of control), % at 10 µM. 3% of 1,700 active. shares compounds with RGS16-Gao. AID 1836; in the data active means binding response below about 72% or above about 130%; inactive means in between;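 further: Galphao activated as GDP AlF4 complex before binding bead RGS8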
RGS7-Gao single: confirmation of regulators of human RGS7-Galphao interaction; shares compounds with RGS16-Gao; bead-based flow cytometry RGS7-Galphao binding; actives lie on both sides; 7.8% of 1,700 active; AID 1837; response (percent of control binding), % at 10 µM; in the data active means response below about 75% or above about 130%; inactive means in between;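 further: fluorescent Galphao activated with GDP and aluminum fluoride binding bead-coupled RGS7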
RGS16-Gao single: RGS16-Galphao interaction regulation, single point confirmation; bead-based flow cytometry, RGS16-Galphao binding; actives lie on both sides; 4% of 1,700 active; response (% of control binding), % at 10 µM; shares compounds with RGS16-Gao; AID 1838; in the data active means response below about 74% or above about 130%; inactive means in between;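 further: Galphao activated as the GDP aluminium fluoride complex binding bead-coupled RGS16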
RGS4-Gao single: RGS4-Galphao interaction regulation, single point confirmation. shares compounds with RGS16-Gao. RGS4-Galphao binding, multiplexed bead flow cytometry; actives lie on both sides. binding response (% of control), % at 10 µM. 4% of 1,700 active. AID 1840; in the data active means binding response below about 74% or above about 130%; inactive means in between
RGS19-Gao single: confirmation of regulators of human RGS19-Galphao interaction; shares compounds with RGS16-Gao; bead-based flow cytometry RGS19-Galphao binding; actives lie on both sides; response (percent of control binding), % at 10 µM; 5% of 1,700 active; in the data active means response below about 50% or above about 160%; inactive means in between
Each line names hits and unclear results; the compound was inactive in the other large screens (follow-up assays come after a bar, where shown); [ ] = another dose, or the depositor's remark. Unless noted, how the calls were made is not given here.

CC(=O)NC(Cc1c[nH]c2ccccc12)C(=O)OCC(=O)Nc1cc(C)on1 (stereo unspecified)	Avidin fluor 227, RGS8-Gao 21 | RGS-Gao 72 | Avidin counter inactive | RGS8-Gao confirm inactive | RGS7-Gao single inactive | RGS16-Gao single inactive | RGS4-Gao single inactive | RGS19-Gao single inactive
C=CCOC(=O)C(=O)/C=C/c1c(C)n(C)n(-c2ccccc2)c1=O	RGS4-Gao reg 150.4[activator], RGS7-Gao 154.2[activator] | Avidin counter inactive | RGS8-Gao confirm inactive | RGS7-Gao single inactive | RGS16-Gao single inactive | RGS4-Gao single inactive | RGS19-Gao single inactive
CC1=C(C#N)C(=O)NC(=O)/C1=C/c1ccc(-c2ccc(S(N)(=O)=O)cc2)o1	RGS7-Gao inconclusive
O=C(O)c1ccccc1/C=N/NC(=S)NCc1ccccc1	RGS7-Gao inconclusive (no result: GSH bead fluor)
COc1ccccc1C(=O)N1CCNC(=O)C1CC(=O)Nc1cccc(C)c1 (stereo unspecified)	Avidin fluor 143, RGS7-Gao 240[activator] | RGS-Gao 103 | Avidin counter inactive | RGS8-Gao confirm inactive | RGS7-Gao single inactive | RGS16-Gao single inactive | RGS4-Gao single inactive | RGS19-Gao single inactive
O=S(=O)(N/N=C/c1ccccc1F)c1ccccc1	RGS4-Gao reg 22, RGS8-Gao 14, RGS16-Gao 11, RGS7-Gao inconclusive | Avidin counter inactive | RGS8-Gao confirm inactive | RGS7-Gao single inactive | RGS16-Gao single inactive | RGS4-Gao single inactive | RGS19-Gao single inactive
Cn1c(=O)c2c(nc(N3CCc4ccccc4C3)n2Cc2ccccc2F)n(C)c1=O	none
COc1ccccc1C(O)P(=O)(OC(C)C)c1ccc(N(C)C)cc1 (stereo unspecified)	none
COC(=O)c1cc(C(=O)Nc2ccc(C)cn2)cc([N+](=O)[O-])c1	none (no result: Avidin fluor, RGS4-Gao reg, RGS8-Gao, RGS16-Gao, RGS7-Gao) | Avidin counter inactive | RGS8-Gao confirm inactive | RGS7-Gao single 75 | RGS16-Gao single inactive | RGS4-Gao single inactive | RGS19-Gao single inactive
Cc1ccc(C(C(=O)NC(C)(C)C)N(Cc2ccccc2)C(=O)c2snc(C(N)=O)c2N)o1 (stereo unspecified)	Avidin fluor 128, RGS7-Gao 161[activator] | RGS-Gao 110 | Avidin counter inactive | RGS8-Gao confirm inactive | RGS7-Gao single inactive | RGS16-Gao single inactive | RGS4-Gao single inactive | RGS19-Gao single inactive
CCCc1nc2oc3c(NCCOCCO)ncnc3c2c2c1COC(C)(C)C2	RGS4-Gao reg 165[activator], RGS7-Gao 173[activator] | Avidin counter inactive | RGS8-Gao confirm inactive | RGS7-Gao single inactive | RGS16-Gao single inactive | RGS4-Gao single inactive | RGS19-Gao single inactive
CCOC(=O)Cc1csc(NC(=O)NC2(C(F)(F)F)Oc3cc(Cl)c(Cl)cc3O2)n1	none
CCCC(C)c1nnc(NC(=O)c2cc(C(=O)OC)cc([N+](=O)[O-])c2)s1 (stereo unspecified)	none
Cc1cc(NC(=O)c2ccccc2-c2ccccc2)ccc1Br	RGS16-Gao 226[activator] | RGS-Gao 108 | Avidin counter inactive | RGS8-Gao confirm inactive | RGS7-Gao single inactive | RGS16-Gao single inactive | RGS4-Gao single inactive | RGS19-Gao single inactive

Source: PubChem (NMMLSC)
